# Measured values reported in PubChem BioAssay AID1851 (National Center for Advancing Translational Sciences (NCATS), 2009).
# Screen size: about 16,000 compounds; about 5,700 (36%) were called active. Roughly 24% stayed inconclusive and do not appear here. The call rests on the fitted dose curve; in most records, active means well fitted curve in the direction sought with a large enough effect; inconclusive means small, poorly fitted or top-dose-only effect, or effect the other way; inactive means no such curve, though single readings can be large or run the other way. The list shows a part of the results.
# Target: Cytochrome P450 1A2 (Homo sapiens) (UniProt P05177)
# Experiment: Cytochrome panel assay with activity outcomes
# Conditions: recombinant CYP, pro-luciferin dealkylation, luminescence, p450-cyp1a2; series mostly up to 57.1 µM; activity, negative = inhibition: at the top concentration
# On the % scale 0 is the no-effect control and ±100 the full control effect.
# Chain of Cytochrome P450 1A2 (Homo sapiens) (P05177 whole entry, looked up): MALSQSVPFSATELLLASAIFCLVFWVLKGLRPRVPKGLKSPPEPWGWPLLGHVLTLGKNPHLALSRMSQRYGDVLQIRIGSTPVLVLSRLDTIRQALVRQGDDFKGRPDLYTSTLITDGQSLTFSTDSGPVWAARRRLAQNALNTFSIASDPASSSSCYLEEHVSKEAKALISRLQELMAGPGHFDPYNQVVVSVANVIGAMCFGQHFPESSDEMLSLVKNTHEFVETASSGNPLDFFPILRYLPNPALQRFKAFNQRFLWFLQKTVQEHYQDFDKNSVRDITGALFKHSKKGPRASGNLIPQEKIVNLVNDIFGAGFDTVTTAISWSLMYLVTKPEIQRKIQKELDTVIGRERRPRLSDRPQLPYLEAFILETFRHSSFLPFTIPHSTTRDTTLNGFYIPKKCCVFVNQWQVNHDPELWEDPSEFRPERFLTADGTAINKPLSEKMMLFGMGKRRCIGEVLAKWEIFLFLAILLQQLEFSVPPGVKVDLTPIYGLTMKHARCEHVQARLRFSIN
SMILES,"activity, negative = inhibition",AC50
Cc1ccc(-c2c3c(nc4sc(C(N)=O)c(N)c24)CCC3)cc1,,3550 nM (active)
COC(=O)C/C=C\[C@@H](C)[C@@H](/C=N\OC[C@@H](O)[C@H]1O[C@H]2OC(C)(C)O[C@H]2[C@@H]1O)OC,-15.6% [at 11.4 µM] (inactive),
COc1cc(/C=N/NC(=O)c2cccs2)ccc1OCc1ccccc1,,794 nM (active)
CCN(CC)c1ccc(NC(=O)c2cnn(CC)c2)cc1,-3.68% (inactive),
CCN(CC)[C@@H](C)CN1c2ccccc2Sc2ccccc21,,501 nM (active)
CS(=O)(=O)N1CCN(c2ccc(C(=O)NC3C4CC5CC(C4)CC3C5)cc2[N+](=O)[O-])CC1 (stereo not given),16.8% (inactive),
Clc1ccc(CCNc2nc3ccccc3s2)cc1,,11200 nM (active)
C[C@@H]1/C=C\CC(=O)OC[C@H](C)C(=O)N[C@@H](Cc2ccccc2)C(=O)OC1,-0.511% [at 11.4 µM] (inactive),
CCOCCCn1cnc2c([nH]c3cc(OC)ccc32)c1=O,,2000 nM (active)
CCOC(=O)c1c(NC(=O)C2C3CCC(O3)C2C(=O)O)sc(C)c1-c1ccc(C)cc1 (stereo not given),9.59% (inactive),
COc1ccc(/C=C2\N=C(SC)N(C)C2=O)cc1,,1780 nM (active)
CCOC(=O)C(=CNc1ncccc1C)C(=O)OCC,,1120 nM (active)
C=CC[n+]1c(-c2ccc(C)cc2)csc1NNC(=O)Nc1ccccc1,,10000 nM (active)
O=C(O)[C@H](Cc1cc(I)c(O)c(I)c1)C1CCCCC1,-8.77% [at 2.29 µM] (inactive),
C=C(C)c1cccc(C(C)(C)NC(=O)Nc2cc(C)ccc2OC)c1,,11200 nM (active)
Cn1c(N/N=C/c2c[nH]c3ccccc23)nc2ccccc21,,1000 nM (active)
Cc1ccccc1C(=O)Nc1cccc(NC(=S)NC(=O)c2cccs2)c1,,3160 nM (active)
Cc1cccc(NC(=S)NC(=O)CCc2ccccc2)c1,,6310 nM (active)
COc1ccc2cc(C(=O)Nc3ccc(F)cc3)sc(=O)c2c1OC,,1120 nM (active)
Nc1nc2c(nc(Br)n2[C@@H]2O[C@H]3COP(=O)(O)O[C@@H]3[C@H]2O)c(=O)[nH]1,1.91% (inactive),
CCOc1ccc2nc3cc(N=Nc4ccc(N)nc4N)ccc3c(N)c2c1,,794 nM (active)
Cc1ccc(Nc2ncccc2C(=O)NCc2cccs2)c(C)c1,,1000 nM (active)
COC(=O)CC[C@@H](C)[C@H]1CC[C@H]2[C@H]3CC[C@H]4C[C@@H]5CC[C@@]4(C)C3(O5)[C@@H](Br)[C@@H](Br)[C@@]12C,-8.93% [at 11.4 µM] (inactive),
O=C(c1cc(C(F)(F)F)cc(C(F)(F)F)c1)N1CCC2(CCN(Cc3nccs3)CC2)CC1,-7.63% (inactive),

SMILES,"activity, negative = inhibition",AC50
CSc1c(-c2ccccc2)nc2ccccc2c1C(=O)O,10.1% (inactive),
COc1ccc(NC(=O)N2CC[C@@]3(CCCN(C(=O)c4cccn4C)C3)C2)cc1,-11.7% (inactive),
Cc1[nH]c(N)nc(=S)c1CCC(=O)O,-11.2% [at 11.4 µM] (inactive),
CC(C)CN1CCC2(CC1)CCN(C(=O)c1cc(C(F)(F)F)cc(C(F)(F)F)c1)CC2,-4.57% (inactive),
O=C(Nc1ccccc1)N1CC2(CCN(C(=O)c3ccco3)CC2)C1,6.85% (inactive),
Cc1c(Cl)cccc1NC(=O)CC1NCCNC1=O (stereo not given),0.636% (inactive),
O=C(CN(Cc1ccco1)C(=O)c1ccccc1)Nc1ccc(Cl)c(Cl)c1,,14100 nM (active)
O=S(=O)(Nc1ccc(Cc2ccncc2)cc1)c1ccc(Br)cc1,,44.7 nM (active)
CC(C)NC(=O)N1CCC2(CC1)CCN(C(=O)c1cccn1C)CC2,6.26% (inactive),
C[N+](C)(C)CCO,-2.79% (inactive),
O=C1NC(=S)N/C1=C/c1cccc([N+](=O)[O-])c1O,-17.8% (inactive),
O=C(c1ccncc1)N1CCC2(CC1)CN(Cc1cc(C(F)(F)F)cc(C(F)(F)F)c1)C2,3.54% (inactive),
CC(C)NC(=O)c1ccccc1NC(=O)/C=C/c1ccc([N+](=O)[O-])cc1,10.2% (inactive),
O=C1c2ccccc2C(=O)N1CCCSc1ccccc1,,1000 nM (active)
Oc1ccccc1C(Sc1nc2ccccc2s1)Sc1nc2ccccc2s1,,1260 nM (active)
CN(C)CCCNc1c(C(=O)O)cnc2c1cnn2C,3.5% (inactive),
Fc1cccc(C2NC(=S)NC3=C2N2CCC3CC2)c1 (stereo not given),-4.29% (inactive),
Cc1ccccc1CN1CCN(CC(=O)NCCCN2CCN(c3ccc(F)cc3)CC2)C1=O,0.19% (inactive),
Cc1[nH]n(C(C)(C)C)c(=O)c1Sc1ccccc1,14.3% (inactive),
O=c1onc(-c2cccs2)n1Cc1ccccc1,,2240 nM (active)
CC(C)(C)NC(=O)Cn1nnc(-c2ccccc2NC(=O)c2cnccn2)n1,-21.1% (inactive),
O=C(Nc1ccc2ccccc2c1)c1onc2c1CCCC2,,4470 nM (active)
Cc1ccc(C)c(-n2c(Cc3cc(=O)[nH]c(=O)[nH]3)nnc2SCC(=O)NCC2CCCO2)c1 (stereo not given),-2.07% (inactive),
CN(C)C(=C(C#N)C#N)N1CCN(c2ccc(Cl)c(Cl)c2)CC1,,25100 nM (active)

SMILES,"activity, negative = inhibition",AC50
Cc1cc(C)c2c(SCc3ccc(Cl)cc3Cl)nc(N)nc2n1,,3160 nM (active)
C[C@@H]1Cc2ccccc2N1NC(=O)c1ccc(Cl)c(S(N)=O)c1 (stereo not given in full),-11.4% [at 25.6 µM] (inactive),
Cc1cc(C(F)(F)F)n2nc(-c3cnn(C)c3C(F)(F)F)c(Cl)c2n1,,178 nM (active)
CN(C)c1nc(N)c(C(=O)N=C(N)N)nc1Cl,,1000 nM (active)
O=C1C2CCC(C(O)C2)N1Cc1ccccc1 (stereo not given),13.7% (inactive),
Oc1ccc(Cl)cc1C=Nc1cnc2ccccc2c1,-13.2% [at 2.29 µM] (inactive),
CC1CN(C2CCN(C(=O)c3cccc(Cl)c3)CC2)CC(C)O1 (stereo not given),-4.5% (inactive),
O=C(N/N=C/c1ccc(Sc2nc3ccccc3s2)c([N+](=O)[O-])c1)c1ccccn1,-13.5% (inactive),
O=c1c(-c2ccc(F)cc2)nc2cnc(Oc3cccc(Cl)c3)nc2n1C1CC1,,316 nM (active)
O=C(N/N=C/c1ccc(Cl)cc1Cl)Nc1ccccc1,,1000 nM (active)
COc1ccc(C(=O)N2CCC3(CC2)CN(Cc2ccc(C#N)cc2)C3)cc1,-8.04% (inactive),
Cc1cc(NC(=O)Nc2ccc3c(ccn3C)c2)sn1,,5010 nM (active)
CCOC(=O)C[C@@H](C(=O)OCC)[C@@H]1CCCCC1=O,-6.2% [at 11.4 µM] (inactive),
CCOC(=O)c1sc(NC(=O)CSc2nc(C)cc(C)c2C#N)c(C#N)c1C,-28.8% (inactive),
Cn1c(=O)c(-c2ccccc2)nc2cnc(Oc3ccccc3)nc21,,2000 nM (active)
COc1ccc(NC(=O)c2ccc3c(=O)n(Cc4ccco4)c(=S)[nH]c3c2)c(OC)c1,,794 nM (active)
O=C(CCN1C(=O)C2C3C=CC(C3)C2C1=O)Nc1ccc2ncccc2c1 (stereo not given),-7.75% (inactive),
CCOC(=O)c1sc(C)c(C(=O)NCC(C)(C)CN(C)C)c1N,-3.26% (inactive),
C[C@H](CN(C)C)C(O)(c1ccccc1)c1ccccc1,5.76% [at 11.4 µM] (inactive),
O=CN[C@@H](Cc1cnc[nH]1)C(=O)O,-8.82% [at 11.4 µM] (inactive),
CCc1nc(SCC(=O)N2CCCc3ccccc32)c2oc3ccccc3c2n1,,1260 nM (active)
CCOc1ccc(C2=[N+]([O-])C(C)(C)N(O)C2(C)C)cc1,4.46% (inactive),
Cc1c(Cl)cccc1NC(=O)CN1CCC(C(O)(c2ccccc2)c2ccccc2)CC1,-25.7% (inactive),
CC(C)=CCC/C(C)=C/CC/C(C)=C/CSc1ccccc1C(=O)O,,12600 nM (active)

SMILES,"activity, negative = inhibition",AC50
CN(C)c1ncnc2ccc(-c3cccnc3)cc12,,200 nM (active)
N#Cc1cccc(-c2nc3cnc(Oc4cccc(Cl)c4)nc3n(C3CC3)c2=O)c1,,2510 nM (active)
COc1ccccc1OCCOc1ccc(/C=C2/C(=N)N3OC(C)=CC3=NC2=O)cc1OC,-4.69% (inactive),
COc1ccc(-c2coc3cc(OC)cc(O)c3c2=O)cc1,,3160 nM (active)
CSc1nc2n(n1)C(c1cccc(F)c1)C(C(=O)Nc1ccc(C)cc1C)=C(C)N2 (stereo not given),1.58% (inactive),
O=C(O)COC(=O)Cc1ccccc1Nc1c(Cl)cccc1Cl,3.13% [at 25.6 µM] (inactive),
c1coc(CN2CCN(C(c3cccs3)c3nnnn3C3CCCC3)CC2)c1 (stereo not given),-10.2% (inactive),
OC[C@@H]1O[C@H](O)[C@@H](Cl)[C@H](O)[C@@H]1O,1.58% (inactive),
Cc1ccc(NC(=O)c2cc(Cl)nc3ccccc23)cc1,,2000 nM (active)
NC(=O)c1ccc([N+](=O)[O-])cc1SCc1ccccc1,,8910 nM (active)
CCNc1ncc2ncc(=O)n(C[C@H]3CCCO3)c2n1,,10000 nM (active)
COC(=O)c1ccccc1NC(=O)c1ccc(COc2ccc(C)c(C)c2)o1,,2820 nM (active)
C[N+]1(C)CCc2cc3c(cc2[C@@H]1[C@@H]1C(=O)Oc2c1ccc1c2OCO1)OCO3,,1260 nM (active)
O=C(Nc1cccnc1)c1ccc(COc2cc(Cl)ccc2Cl)o1,,794 nM (active)
Cn1c(=O)c(-c2ccccc2)nc2cncnc21,,631 nM (active)
O=c1cc(CN2CCN(c3ccc(F)cc3)CC2)c2cc3c(cc2o1)CCCC3,-25.7% (inactive),
CC(C)C(NC(=O)C12CC3CC(CC(C3)C1)C2)C(=O)NC1=NCCS1 (stereo not given),-16.5% (inactive),
CNc1ncc(C(=O)c2ccccc2)s1,,4470 nM (active)
CCC(=O)N1CCc2cc(S(=O)(=O)NC(C(=O)NCc3ccc(F)cc3)C(C)C)ccc21 (stereo not given),-20.8% (inactive),
NC(=O)c1ccc[n+](CC(=O)OCCC23CC4CC(CC(C4)C2)C3)c1,2.04% (inactive),
O=C(Cc1ccccc1)NCCSCc1ccc(Cl)cc1,,7080 nM (active)
C[C@H](c1ccccc1)N1C(=O)[C@H]2[C@@H]3[C@H](O)[C@H](O)CC(=O)[C@H]3CC[C@H]2C1=O,-6.45% [at 11.4 µM] (inactive),
CCOC(=O)CC1C(=O)NCCN1S(=O)(=O)c1ccccc1Cl (stereo not given),2.6% (inactive),
